Results filed as inconclusive are left out. Entries that show only a call come without a potency. Values without a mark were called inactive. Calls of active or inactive are those of the source. The call rests on the fitted dose curve; in most records, active means well fitted inhibition curve with a large enough effect; inconclusive means small, poorly fitted or top-dose-only effect; inactive means no such curve, though single readings can be large or run the other way.

Drawing on PubChem BioAssay (NCATS), this text covers Potency and activity change, negative = inhibition for 28 compounds.
Potency means the concentration at half of the fitted maximal effect.

The experiment relates to Zika virus NS2B-NS3 protease (linked construct). In words: Primary screen NINDS Rhodamine qHTS for Zika virus inhibitors (AID 1347160). Further: nearly all actives have a fitted effect of over 55% in size. The following applies: purified NS2B-NS3 protease, Rhodamine110 substrate fluorescence; series mostly up to 57.1 µM. An excerpt: Avindra Nath, Ph.D., National Institute of Neurological Disorders and Stroke (NINDS), Bethesda, MD
Radhakrishnan Padmanabhan, Ph.D., Georgetown University (GU), Washington D.C.
Zika Virus causes congenital defects, including microcephaly and is associated with Guillain-Barre syndrome, eningoencephalitis and myelitis in infected adult. […] Using a target-based approach, we hope to establish a screening paradigm to uncover novel, cell-active NS2B-NS3 protease (Zika Virus) specific inhibitors from NCATS' collection of small molecules using qHTS.
Four assay panel was created to identify potential Zika Virus inhibitors. Namely, (1) GU unlinked NS2B-NS3 AMC tagged protease qHTS, (2) GU unlinked NS2B-NS3 Rhodamine tagged protease qHTS, (3) NINDS linked NS2B-NS3 AMC tagged protease qHTS, (4) NINDS linked NS2B-NS3 Rhodamine tagged protease qHTS. Active compounds were re-acquired and re-screened to confirm inhibition. Inhibitors were further screened against various confirmatory and counterscreens in dose response format.
Early Translation Branch (ETB)
National Center for Advancing Translational Sciences (NCATS), Rockville, MD
National Institute of Health (NIH), Bethesda, Maryland
For the linked assay, Nath lab (NINDS) provided the purified linked NS2B-NS3 protease which is consists of hydrophilic domain of NS2B linked to the NS3 protease domain by a flexible (-[…]-) linker. Control compound aprotinin is obtained from Thermo Scientific (#78432; Waltham, Massachusetts). Rhodamine110 substrate ([N-Cbz]-Nle-Lys-Arg-Arg-Rhod110-Arg-Arg-Lys-Nle-[N-Cbz]) was purchased from either Genscript or Bachem.
1536-well Protease (Rhodamine110 Substrate) Assay:
Briefly, 3 microL of enzyme (25 nM final concentration), in assay buffer (10 mM Tris-HCl pH 8.0 with 0.01% Tween 20) were dispensed into a 1,536-well solid-bottom black plate (Greiner Bio One, Monroe, NC). Twenty-three nL of compounds (final concentration range 7.28 nM to 114 microM) or control Aprotinin (final concentration range 3.47 nM to 114 microM) were transferred via Wako Pin-tool (Wako Automation, Richmond, VA). Samples were incubated (room temperature, protected from light) for 15 minutes followed by a 1 microL Rhodamine110 substrate addition (1.5 microM final concentration). Plates were then immediately read on a ViewLux High-throughput CCD imager (PerkinElmer, Waltham, MA) equipped with FITC fluorescence optics (480(20) nm excitation, 540(25) nm emission), then incubated (room temperature, protected from light) for 15 minutes (~15% conversion). The change in fluorescence intensity over the 15-minute reaction period was normalized against no-inhibitor and no-enzyme controls and the resulting percent inhibition data were fitted to a 4-parameter Hill equation. Aprotinin was used as intraplate control.
Consider `COc1cc(Nc2c(C#N)cnc3cc(OCCCN4CCN(C)CC4)c(OC)cc23)c(Cl)cc1Cl`, for which the Potency entry was “inactive”.

For the compound `COc1ccccc1N1CCN(CCN(C(=O)C2CCCCC2)c2ccccn2)CC1`, the Potency result was “inactive”.

Turning to `CCC1=C(C)CN(C(=O)NCCc2ccc(S(=O)(=O)NC(=O)NC3CCC(C)CC3)cc2)C1=O` (stereo not drawn), the Potency entry was “inactive”.

Take `Clc1ccc(C(Cn2ccnc2)OCc2c(Cl)cccc2Cl)c(Cl)c1` (stereo not drawn): the Potency result is “inactive”.

As for `Cc1nccn1CC1CCc2c(c3ccccc3n2C)C1=O` (stereo not drawn), the Potency entry was “inactive”.

As for `CN(C)CCCC1(c2ccc(F)cc2)OCc2cc(C#N)ccc21` (stereo not drawn), the Potency entry is “inactive”.

With `Cc1ccc(Nc2nccc(N(C)c3ccc4c(C)n(C)nc4c3)n2)cc1S(N)(=O)=O`, the Potency result is “inactive”.

For the compound `CCN(CCO)CCCC(C)Nc1ccnc2cc(Cl)ccc12` (stereo not drawn), the activity change, negative = inhibition is -6.84% [at 4.91 µM].

For the compound `Cc1cc2c(s1)Nc1ccccc1N=C2N1CCN(C)CC1`, the Potency result is “inactive”.

Take `CC(=O)NC[C@H]1CN(c2ccc(N3CCOCC3)c(F)c2)C(=O)O1`: the Potency entry is “inactive”.

`Cc1ccc(NC(=O)c2ccc(CN3CCN(C)CC3)cc2)cc1Nc1nccc(-c2cccnc2)n1`: the Potency result was “inactive”.

As to `O=C(O)c1cccc(-c2noc(-c3ccccc3F)n2)c1`, the Potency entry was “inactive”.

With `N[C@@H](Cc1cc(I)c(Oc2cc(I)c(O)c(I)c2)c(I)c1)C(=O)O`, the Potency is 6.31 µM (active).

`CN(c1nccc(=O)[nH]1)C1CCN(c2nc3ccccc3n2Cc2ccc(F)cc2)CC1`: the Potency result is “inactive”.

`CC(C)C[C@H](NC(=O)[C@H](Cc1ccccc1)NC(=O)c1cnccn1)B(O)O`: the Potency result was “inactive”.

Turning to `O=C(OC1C[C@H]2CC[C@@H](C1)[N+]21CCCC1)C(O)(c1ccccc1)c1ccccc1` (stereo partly drawn), the Potency result is “inactive”.

Consider `Cc1nc(Nc2ncc(C(=O)Nc3c(C)cccc3Cl)s2)cc(N2CCN(CCO)CC2)n1`, for which the Potency result is “inactive”.

For `CC(C)c1nc(CN(C)C(=O)N[C@H](C(=O)N[C@@H](Cc2ccccc2)C[C@H](O)[C@H](Cc2ccccc2)NC(=O)OCc2cncs2)C(C)C)cs1`, the Potency entry is “inactive”.

Regarding `CN(C)C(=O)[C@H](O)[C@H](Cc1ccccc1)NC(=O)c1cc2cc(Cl)ccc2[nH]1`, the Potency result is “inactive”.

Take `OC(CN1CCN(c2cccc(Cl)c2)CC1)C(c1ccccc1)c1ccccc1` (stereo not drawn): the Potency result was “inactive”.

As for `COc1c(O)cc2c(c1O)[C@@H]1O[C@H](CO)[C@@H](O)[C@H](O)[C@H]1OC2=O`, the Potency entry is “inactive”.

For the compound `COc1ccc(C2(C#N)CCC(C(=O)O)CC2)cc1OC1CCCC1` (stereo not drawn), the Potency result is “inactive”.

As to `COCCCOc1ccnc(CS(=O)c2nc3ccccc3[nH]2)c1C` (stereo not drawn), the Potency entry was “inactive”.

Consider `COc1cc2c(N3CCN(C(=O)Nc4ccc(OC(C)C)cc4)CC3)ncnc2cc1OCCCN1CCCCC1`, for which the Potency result is “inactive”.

For the compound `c1cnc2cc3c(cc2n1)C1CNCC3C1`, the Potency result was “inactive”.

Consider `CC(=O)O[C@H]1C(=O)[C@@]2(C)C([C@H](OC(=O)c3ccccc3)[C@]3(O)C[C@H](OC(=O)[C@H](O)[C@@H](NC(=O)c4ccccc4)c4ccccc4)C(C)=C1C3(C)C)[C@]1(OC(C)=O)CO[C@@H]1C[C@@H]2O` (stereo partly drawn), for which the Potency entry was “inactive”.

Turning to `CCCS(=O)c1ccc2nc(NC(=O)OC)[nH]c2c1` (stereo not drawn), the Potency result is “inactive”.

As for `COc1ccc2cc([C@H](C)C(=O)O)ccc2c1`, the Potency result was “inactive”.
